Reference: PubChem BioAssay (EPA / NIEHS)
“And” between values parts separate entries of the source, which are not always exact repeats. Identical values can stand only once. Some structures have more than one record in an assay (separate samples or runs), and their calls can disagree. The source made the active and inactive calls. The calls were made as follows: active = hit-call score of the fitted dose curve at least 0.9, where 1 is the maximum; inactive = score below 0.9.

Assays:
[1] = ATG_GLI_CIS: Attagene CIS-FACTORIAL HepG2 Assay for human Zinc Finger Protein GLI1 (AID 2282945); details: HepG2, Attagene cis-factorial reporter mRNA, GLI element; actives raise or lower the signal
Procedure, shortened: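 Transiently transfected HepG2 cells report endogenous transcription factor activity via cis-element-driven reporter units. After 24 h compound exposure, reporter mRNA was measured by RT-PCR with capillary electrophoresis; bidirectional fitting against DMSO baseline.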

[2] = biological target: Bile acid receptor (Homo sapiens) (UniProt Q96RI1); test: ATG_IR1_CIS: Attagene CIS-FACTORIAL HepG2 Assay for human Nuclear Receptor Subfamily 1 Group H Member 4 (NR1H4), IR1 submotif (AID 2282946); details: IR1 reporter transcription, actives raise or lower the signal
Chain of Bile acid receptor (Homo sapiens) (Q96RI1 whole entry, looked up): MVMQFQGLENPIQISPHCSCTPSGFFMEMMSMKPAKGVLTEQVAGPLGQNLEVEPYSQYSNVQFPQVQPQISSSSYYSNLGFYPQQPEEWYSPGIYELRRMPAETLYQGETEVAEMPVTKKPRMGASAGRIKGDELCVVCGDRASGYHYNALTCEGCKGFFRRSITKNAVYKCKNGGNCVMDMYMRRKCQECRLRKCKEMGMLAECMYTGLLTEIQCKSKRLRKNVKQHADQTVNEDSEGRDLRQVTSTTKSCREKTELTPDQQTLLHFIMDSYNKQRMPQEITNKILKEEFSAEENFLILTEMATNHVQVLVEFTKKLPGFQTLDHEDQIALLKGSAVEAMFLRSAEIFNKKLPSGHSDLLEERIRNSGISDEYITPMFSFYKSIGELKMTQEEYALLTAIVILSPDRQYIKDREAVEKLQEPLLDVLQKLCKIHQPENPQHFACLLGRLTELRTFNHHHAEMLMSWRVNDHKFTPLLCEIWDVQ
Procedure, shortened: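 HepG2 cells transiently transfected with multiple cis-promoter-driven reporter units to measure endogenous transcription factor activity; 24 h exposure. Reporter mRNA read by RT-PCR, FAM labelling, HpaI digestion and capillary electrophoresis. Bidirectional fit versus DMSO.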

[3] = ATG_GRE_CIS: Attagene CIS-FACTORIAL HepG2 Assay for human Glucocorticoid Response Elements (GRE) (AID 2282947); details: HepG2 GRE cis-reporter, Attagene multiplex mRNA; actives raise or lower the signal
Procedure, shortened: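 Transiently transfected HepG2 cells carrying GRE cis-reporter units (endogenous TF activity) dosed 24 h; reporter mRNA quantified by RT-PCR, 6-FAM labelling, HpaI digestion and capillary electrophoresis. Bidirectional fit versus DMSO baseline.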

[4] = ATG_ISRE_CIS: Attagene CIS-FACTORIAL HepG2 Assay for human Interferon Regulatory Factor 1 (IRF1) binding to an Interferon-Stimulated Response Element (ISRE) (AID 2282948); details: HepG2 ISRE cis-reporter (Attagene), mRNA transcription readout; actives raise or lower the signal
Procedure, shortened: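 Quantitation relies on labelled RT-PCR fragments separated by capillary electrophoresis. Human HepG2 cells bearing cis-promoter reporter constructs were treated 24 h; DMSO served as baseline for bidirectional fitting.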

[5] = ATG_M_32_CIS: Attagene CIS-FACTORIAL HepG2 Assay for M32 Transcription Factor (Internal Marker) (AID 2282949); details: HepG2 Attagene cis-factorial M32 reporter, mRNA; actives raise or lower the signal;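 also: background control marker of the multiplexed CIS panel rather than a real target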
Procedure, shortened: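 Fluorescent capillary electrophoresis peaks of HpaI-digested, FAM-labelled RT-PCR reporter products give the signal. Source: transiently transfected human liver HepG2 cells, 24 h after chemical dosing; bidirectional fitting against DMSO.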

[6] = ATG_M_06_CIS: Attagene CIS-FACTORIAL HepG2 Assay for M06 Transcription Factor (Internal Marker) (AID 2282950); details: HepG2 Attagene CIS-FACTORIAL M06 internal marker reporter; actives raise or lower the signal
Procedure, shortened: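 HepG2 liver cells, 24 h exposure. Reporter transcripts from transfected cis-element constructs quantified by RT-PCR/capillary electrophoresis fluorescence. Bidirectional curve fit against DMSO.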

[7] = biological target: Hypoxia-inducible factor 1-alpha (Homo sapiens) (UniProt Q16665); test: ATG_HIF1a_CIS: Attagene CIS-FACTORIAL HepG2 Assay for human Hypoxia Inducible Factor 1 (HIF1A) (AID 2282951); details: HepG2 Attagene cis-factorial HIF1a reporter transcription; actives raise or lower the signal
Chain of Hypoxia-inducible factor 1-alpha (Homo sapiens) (Q16665 whole entry, looked up): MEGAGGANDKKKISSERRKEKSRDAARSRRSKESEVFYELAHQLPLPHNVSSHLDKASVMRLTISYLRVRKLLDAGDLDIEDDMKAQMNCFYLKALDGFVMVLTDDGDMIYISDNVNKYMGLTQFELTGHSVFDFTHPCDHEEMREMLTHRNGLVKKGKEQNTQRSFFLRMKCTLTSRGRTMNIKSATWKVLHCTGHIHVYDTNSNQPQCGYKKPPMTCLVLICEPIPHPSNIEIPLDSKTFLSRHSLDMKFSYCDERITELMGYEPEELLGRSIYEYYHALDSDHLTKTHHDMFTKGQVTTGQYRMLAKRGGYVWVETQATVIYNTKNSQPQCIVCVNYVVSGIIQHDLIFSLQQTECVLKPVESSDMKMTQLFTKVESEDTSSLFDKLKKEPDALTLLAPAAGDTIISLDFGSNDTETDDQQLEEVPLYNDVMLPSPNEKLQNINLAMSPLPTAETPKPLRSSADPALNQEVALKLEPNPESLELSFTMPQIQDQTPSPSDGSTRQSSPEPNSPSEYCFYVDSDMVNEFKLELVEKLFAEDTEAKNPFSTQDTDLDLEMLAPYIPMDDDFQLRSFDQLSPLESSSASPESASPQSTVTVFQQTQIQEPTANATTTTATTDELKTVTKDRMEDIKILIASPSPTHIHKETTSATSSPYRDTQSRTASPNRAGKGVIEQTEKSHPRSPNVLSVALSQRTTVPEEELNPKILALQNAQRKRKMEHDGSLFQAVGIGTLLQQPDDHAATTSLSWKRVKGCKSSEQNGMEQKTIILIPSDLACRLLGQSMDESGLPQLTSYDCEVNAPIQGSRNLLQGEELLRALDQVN
Procedure, shortened: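 In this multiplexed cell assay, HepG2 cells bearing transfected cis reporters are dosed for 24 h and reporter mRNA is read by RT-PCR plus capillary electrophoresis; signal increases and decreases are both scored against DMSO.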

[8] = biological target: Hepatocyte nuclear factor 6 (Homo sapiens) (UniProt Q9UBC0); test: ATG_HNF6_CIS: Attagene CIS-FACTORIAL HepG2 Assay for human Hepatocyte Nuclear Factor 6 (HNF6) (AID 2282952); details: HepG2 Attagene cis-factorial HNF6 reporter transcription; actives raise or lower the signal
Chain of Hepatocyte nuclear factor 6 (Homo sapiens) (Q9UBC0 whole entry, looked up): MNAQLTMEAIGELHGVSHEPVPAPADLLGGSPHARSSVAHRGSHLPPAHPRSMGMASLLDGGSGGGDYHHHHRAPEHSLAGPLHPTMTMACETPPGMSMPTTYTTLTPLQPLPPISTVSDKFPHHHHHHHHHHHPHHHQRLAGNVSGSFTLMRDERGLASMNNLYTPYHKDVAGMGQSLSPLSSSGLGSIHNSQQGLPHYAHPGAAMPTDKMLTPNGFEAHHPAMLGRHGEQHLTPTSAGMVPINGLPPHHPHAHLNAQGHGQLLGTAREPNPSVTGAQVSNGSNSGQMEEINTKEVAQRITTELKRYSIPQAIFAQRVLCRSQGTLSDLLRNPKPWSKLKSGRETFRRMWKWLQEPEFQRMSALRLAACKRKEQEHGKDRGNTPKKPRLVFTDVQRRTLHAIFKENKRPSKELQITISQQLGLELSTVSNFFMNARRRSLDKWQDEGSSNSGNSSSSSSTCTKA
Procedure, shortened: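 HepG2, transient MRTU transfection (cis promoters); 24 h chemical exposure; total RNA → oligo(dT) RT → PCR → 6-FAM labelling → HpaI cut → CE; bidirectional fit vs DMSO.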

[9] = biological target: Heat shock factor protein 1 (Homo sapiens) (UniProt Q00613); test: ATG_HSE_CIS: Attagene CIS-FACTORIAL HepG2 Assay for human Heat Shock Transcription Factor 1 (HSE) (AID 2282953); details: HepG2 HSE cis-reporter, Attagene RNA transcription; actives raise or lower the signal
Chain of Heat shock factor protein 1 (Homo sapiens) (Q00613 whole entry, looked up, the tested form may be a part): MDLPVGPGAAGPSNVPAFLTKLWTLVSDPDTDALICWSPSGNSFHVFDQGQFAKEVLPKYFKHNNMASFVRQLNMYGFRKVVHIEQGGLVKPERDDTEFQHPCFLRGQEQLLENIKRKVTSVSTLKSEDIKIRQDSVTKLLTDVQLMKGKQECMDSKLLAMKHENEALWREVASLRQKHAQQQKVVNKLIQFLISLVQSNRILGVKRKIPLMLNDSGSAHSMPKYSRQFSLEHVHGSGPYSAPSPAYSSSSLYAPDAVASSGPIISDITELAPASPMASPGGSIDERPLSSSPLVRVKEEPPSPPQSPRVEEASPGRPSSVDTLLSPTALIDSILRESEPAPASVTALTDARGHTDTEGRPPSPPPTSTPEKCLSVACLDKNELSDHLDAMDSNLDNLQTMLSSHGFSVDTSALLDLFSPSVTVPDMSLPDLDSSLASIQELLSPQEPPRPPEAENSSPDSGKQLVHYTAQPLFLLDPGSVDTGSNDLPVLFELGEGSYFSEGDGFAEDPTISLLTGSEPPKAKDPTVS
Procedure, shortened: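 Endogenous transcription factor activity captured via cis-promoter reporter units transfected into HepG2; treatment lasted 24 h. Fluorescence intensity of reporter fragments analysed with bidirectional curve fitting, DMSO baseline.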

[10] = ATG_MRE_CIS: Attagene CIS-FACTORIAL HepG2 Assay for human Metal Responsive Element (MRE) (AID 2282954); details: HepG2 MRE cis-reporter transcription, Attagene multiplex; actives raise or lower the signal
Procedure, shortened: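 HepG2 cells transiently transfected with cis-element-driven reporter units; mRNA measured 24 h after dosing. Reporter transcripts quantified by RT-PCR, FAM labelling, HpaI digestion and capillary electrophoresis; bidirectional fit versus DMSO.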

[11] = ATG_PBREM_CIS: Attagene CIS-FACTORIAL HepG2 Assay for human Phenobarbital-responsive Enhancer Module (PBREM) (AID 2282955); details: HepG2 PBREM cis-reporter, Attagene multiplexed transcription; actives raise or lower the signal
Procedure, shortened: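 After a 24 h incubation with test chemical, transfected HepG2 cells yield total RNA; reporter-specific RT-PCR products are fluorescently labelled, HpaI-digested and resolved by capillary electrophoresis against ROX size standards.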

[12] = biological target: Paired box protein Pax-6 (Homo sapiens) (UniProt P26367); test: ATG_Pax6_CIS: Attagene CIS-FACTORIAL HepG2 Assay for human Paired Box 6 (PAX6) (AID 2282956); details: HepG2 CIS-FACTORIAL PAX6 reporter transcription, RNA readout; actives raise or lower the signal
Chain of Paired box protein Pax-6 (Homo sapiens) (P26367 whole entry, looked up): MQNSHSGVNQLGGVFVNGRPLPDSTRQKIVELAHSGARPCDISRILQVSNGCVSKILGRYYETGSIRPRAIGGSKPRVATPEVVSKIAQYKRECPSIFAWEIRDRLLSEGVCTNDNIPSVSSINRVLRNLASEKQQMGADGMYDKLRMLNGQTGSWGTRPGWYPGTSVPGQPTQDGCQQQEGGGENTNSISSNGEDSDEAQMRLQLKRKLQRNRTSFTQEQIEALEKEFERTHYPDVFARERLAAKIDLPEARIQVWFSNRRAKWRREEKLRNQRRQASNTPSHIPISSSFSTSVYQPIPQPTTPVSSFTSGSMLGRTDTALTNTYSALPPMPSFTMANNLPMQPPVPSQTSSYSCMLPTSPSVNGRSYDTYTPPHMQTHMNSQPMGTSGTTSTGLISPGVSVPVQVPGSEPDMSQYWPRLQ
Procedure, shortened: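 After twenty-four hours of chemical exposure, transfected HepG2 cells are harvested for RNA. Cis-promoter reporter transcripts are amplified, fluorescently labelled and sized by capillary electrophoresis, with gain and loss of signal scored against DMSO.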

[13] = ATG_PXRE_CIS: Attagene CIS-FACTORIAL HepG2 Assay for human Pregnane X Receptor Element (PXRE) (AID 2282957); details: HepG2 Attagene CIS-FACTORIAL PXRE reporter, mRNA; actives raise or lower the signal
Procedure, shortened: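 Transfect HepG2 with MRTUs (cis promoter elements); dose chemical, incubate 24 h; isolate RNA, RT with oligo(dT), PCR, 6-FAM label, HpaI cut, CE. Gain/loss fit vs DMSO.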

[14] = ATG_PPRE_CIS: Attagene CIS-FACTORIAL HepG2 Assay for human Peroxisome Proliferator-activated Response Element (PPRE) (AID 2282958); details: HepG2 PPRE cis-element reporter, Attagene transcription factor profiling; actives raise or lower the signal
Procedure, shortened: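 Multiplexed reporter transcription units under cis-regulatory promoters were transfected into HepG2 cells to capture endogenous factor activity. A 24 h incubation preceded RNA isolation and fluorescent RT-PCR fragment analysis.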

[15] = ATG_Sox_CIS: Attagene CIS-FACTORIAL HepG2 Assay for human SRY-box transcription factor (SOX) (AID 2282960); details: HepG2 Attagene cis-factorial SOX reporter, mRNA; actives raise or lower the signal
Procedure, shortened: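 After 24 h of chemical treatment, transfected HepG2 reporter cells are lysed for total RNA. Transcript levels come from RT-PCR with labelled primer extension and capillary electrophoresis, analysed bidirectionally versus DMSO.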

[16] = biological target: Transcription factor Sp1 (Homo sapiens) (UniProt P08047); test: ATG_Sp1_CIS: Attagene CIS-FACTORIAL HepG2 Assay for human Specificity Protein 1 (Sp1) (AID 2282961); details: HepG2 Sp1 cis-reporter transcription, actives raise or lower the signal
Chain of Transcription factor Sp1 (Homo sapiens) (P08047 whole entry, looked up): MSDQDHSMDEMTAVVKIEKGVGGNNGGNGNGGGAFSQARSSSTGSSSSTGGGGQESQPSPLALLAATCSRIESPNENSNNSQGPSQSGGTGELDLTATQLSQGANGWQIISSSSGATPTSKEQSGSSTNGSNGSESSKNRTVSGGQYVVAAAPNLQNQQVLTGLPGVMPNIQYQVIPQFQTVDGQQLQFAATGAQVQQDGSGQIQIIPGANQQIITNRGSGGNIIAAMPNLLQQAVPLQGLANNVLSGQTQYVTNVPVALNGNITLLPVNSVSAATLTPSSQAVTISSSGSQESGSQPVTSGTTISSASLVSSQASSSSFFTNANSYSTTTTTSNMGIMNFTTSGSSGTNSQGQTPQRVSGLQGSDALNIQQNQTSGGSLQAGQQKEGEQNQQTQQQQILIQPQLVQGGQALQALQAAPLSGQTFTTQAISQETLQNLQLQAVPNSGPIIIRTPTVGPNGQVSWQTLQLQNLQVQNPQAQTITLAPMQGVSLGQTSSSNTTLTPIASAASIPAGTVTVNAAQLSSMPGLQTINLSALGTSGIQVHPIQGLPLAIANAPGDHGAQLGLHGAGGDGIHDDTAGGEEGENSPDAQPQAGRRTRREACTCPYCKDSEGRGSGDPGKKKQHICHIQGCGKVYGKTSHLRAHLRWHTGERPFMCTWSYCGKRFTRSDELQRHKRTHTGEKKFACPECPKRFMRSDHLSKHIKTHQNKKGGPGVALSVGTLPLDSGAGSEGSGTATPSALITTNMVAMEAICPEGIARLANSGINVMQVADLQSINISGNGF
Procedure, shortened: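 Sp1-driven reporter mRNA, read as capillary electrophoresis fluorescence after RT-PCR, in transiently transfected HepG2 cells dosed for 24 h; signal change in either direction relative to DMSO.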

[17] = ATG_SREBP_CIS: Attagene CIS-FACTORIAL HepG2 Assay for human Sterol Regulatory Element Binding (SREBP) (AID 2282962); details: HepG2 Attagene cis-factorial SREBP reporter, mRNA; actives raise or lower the signal
Procedure, shortened: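 Twenty-four hours after chemical dosing of transfected HepG2 cultures, reporter RNA was converted to cDNA, amplified, end-labelled with 6-FAM and resolved by capillary electrophoresis. Responses were fitted relative to DMSO.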

[18] = ATG_TA_CIS: Attagene CIS-FACTORIAL HepG2 Assay for human TA Basal Promoter (AID 2282964); details: HepG2 Attagene CIS-factorial TA basal promoter reporter; actives raise or lower the signal
Procedure, shortened: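 Fluorescence from labelled RT-PCR reporter fragments, separated by capillary electrophoresis, gives the signal. Cells: HepG2 transiently carrying multiple reporter units, 24 h chemical dosing. Gain or loss relative to DMSO.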

[19] = ATG_RORE_CIS: Attagene CIS-FACTORIAL HepG2 Assay for human RAR-related Orphan Receptor Element (RORE) (AID 2282959); details: HepG2 Attagene cis-factorial RORE reporter, mRNA; actives raise or lower the signal
Procedure, shortened: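 Fluorescence intensity of reporter-specific cDNA fragments, separated by capillary electrophoresis, gives the signal. Source: HepG2 liver cells transiently transfected with cis-element reporters and exposed 24 h; DMSO-normalized bidirectional fit.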

[20] = biological target: Signal transducer and activator of transcription 3 (Homo sapiens) (UniProt P40763); test: ATG_STAT3_CIS: Attagene CIS-FACTORIAL HepG2 Assay for human Signal Transducer and Activator of Transcription 3 (STAT3) (AID 2282963); details: HepG2, Attagene cis-factorial STAT3 reporter transcription; actives raise or lower the signal
Chain of Signal transducer and activator of transcription 3 (Homo sapiens) (P40763 whole entry, looked up): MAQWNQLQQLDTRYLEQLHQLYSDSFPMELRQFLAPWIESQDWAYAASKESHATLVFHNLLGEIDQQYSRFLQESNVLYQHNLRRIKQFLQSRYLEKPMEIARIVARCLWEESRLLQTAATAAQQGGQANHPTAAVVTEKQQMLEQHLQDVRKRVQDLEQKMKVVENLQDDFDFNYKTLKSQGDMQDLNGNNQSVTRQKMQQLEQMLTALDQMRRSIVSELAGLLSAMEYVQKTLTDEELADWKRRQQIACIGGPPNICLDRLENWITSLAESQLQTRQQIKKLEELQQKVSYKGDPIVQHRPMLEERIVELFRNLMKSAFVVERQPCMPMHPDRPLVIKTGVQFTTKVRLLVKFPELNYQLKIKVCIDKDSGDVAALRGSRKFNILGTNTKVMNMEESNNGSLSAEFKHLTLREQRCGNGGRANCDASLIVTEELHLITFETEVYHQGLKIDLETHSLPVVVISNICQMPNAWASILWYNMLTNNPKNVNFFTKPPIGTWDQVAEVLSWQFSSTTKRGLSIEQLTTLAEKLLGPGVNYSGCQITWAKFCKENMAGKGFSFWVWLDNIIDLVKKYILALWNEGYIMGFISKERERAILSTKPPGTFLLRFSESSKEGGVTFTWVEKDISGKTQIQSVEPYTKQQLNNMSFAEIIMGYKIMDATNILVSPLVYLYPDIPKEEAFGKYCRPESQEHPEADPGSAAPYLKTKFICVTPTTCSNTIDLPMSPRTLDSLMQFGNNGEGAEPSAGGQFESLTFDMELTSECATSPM
Procedure, shortened: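 HepG2 cells transiently transfected with multiple cis-element-driven reporter units report endogenous transcription factor activity. After 24 h compound exposure, reporter mRNA is measured by RT-PCR, 6-FAM labelling, HpaI digestion and capillary electrophoresis. Fitted bidirectionally versus DMSO.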

Measured: AC50

CCCN(CCOc1c(Cl)cc(Cl)cc1Cl)C(=O)n1ccnc1
active: [9] 2.61 µM | [10] 18.6 µM | [11] 2.92 µM | [13] 828 nM and 60.9 µM | [16] 4.43 µM | [17] 11.1 µM
inactive: [1] | [2] | [3] | [4] | [5] | [6] | [7] | [8] | [9] | [10] | [11] | [12] | [14] | [15] | [16] | [17] | [18]

COC(=O)c1ccccc1CS(=O)(=O)NC(=O)Nc1nc(OC)cc(OC)n1
inactive: [1] | [2] | [3] | [4] | [5] | [6] | [7] | [8] | [9] | [10] | [11] | [12] | [13] | [14] | [19] | [15] | [16] | [17] | [20] | [18]
active: [13] 33.9 µM

CNC(=O)/C=C(\C)OP(=O)(OC)OC
inactive: [1] | [2] | [3] | [4] | [5] | [6] | [7] | [8] | [9] | [10] | [11] | [12] | [13] | [14] | [15] | [16] | [17] | [18]
